From PubChem
ANO1 activ: TMEM16A chloride channel activators or potentiators, primary screen, cell-based, HTS | B-score at 10 µM | 0.3% of 340,000 active | AID 623877, 2012 | HEK293 TMEM16A/YFP-H148Q/I152L, iodide quench fluorescence; active compounds read low;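 active = fluorescence-ratio B-score plate-corrected deviation score at least 3 library SD below zero, with starting fluorescence score within 5 deviations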;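 note: channel opened by trigger with iodide after compound preincubation; score built on the fluorescence ratio of max minus min over baseline; more negative score means more quench and so TMEM16A activation or potentiation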
Target sequence (Q8BHY3 whole entry, looked up): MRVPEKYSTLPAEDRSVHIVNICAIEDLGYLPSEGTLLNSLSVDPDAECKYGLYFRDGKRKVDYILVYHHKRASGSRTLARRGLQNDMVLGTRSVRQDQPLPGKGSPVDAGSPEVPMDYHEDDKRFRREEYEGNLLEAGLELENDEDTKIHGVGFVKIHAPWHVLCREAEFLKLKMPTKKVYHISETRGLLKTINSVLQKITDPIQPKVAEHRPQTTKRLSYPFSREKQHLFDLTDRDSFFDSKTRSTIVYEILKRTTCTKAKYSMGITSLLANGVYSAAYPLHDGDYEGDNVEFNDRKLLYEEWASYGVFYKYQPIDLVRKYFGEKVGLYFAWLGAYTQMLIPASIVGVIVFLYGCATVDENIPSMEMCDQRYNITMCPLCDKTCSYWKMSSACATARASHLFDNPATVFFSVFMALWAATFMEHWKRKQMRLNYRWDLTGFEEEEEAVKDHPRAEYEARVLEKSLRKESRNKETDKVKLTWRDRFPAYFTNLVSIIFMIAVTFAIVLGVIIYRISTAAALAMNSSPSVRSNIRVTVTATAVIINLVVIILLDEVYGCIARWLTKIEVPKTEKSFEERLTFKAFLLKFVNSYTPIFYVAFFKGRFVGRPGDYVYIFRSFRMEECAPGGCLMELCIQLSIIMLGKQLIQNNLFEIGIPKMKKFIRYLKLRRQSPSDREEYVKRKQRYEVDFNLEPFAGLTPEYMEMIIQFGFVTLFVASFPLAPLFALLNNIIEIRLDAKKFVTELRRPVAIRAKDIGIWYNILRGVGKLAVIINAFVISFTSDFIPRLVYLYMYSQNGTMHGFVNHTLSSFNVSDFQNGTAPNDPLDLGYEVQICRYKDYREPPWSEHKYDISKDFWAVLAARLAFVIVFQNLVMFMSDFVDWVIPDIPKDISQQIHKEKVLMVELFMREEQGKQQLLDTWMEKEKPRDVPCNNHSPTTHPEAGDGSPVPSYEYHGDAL
CHT inh: inhibitors of human choline transporter CHT; High affinity choline transporter 1 (Homo sapiens), Q9GZV3; CHT-expressing cells, membrane potential dye, choline response; active compounds read low; B-score at 10 µM; 0.86% of 310,000 active;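 active = B-score over 3 SD under the library average, and starting fluorescence ratio not unusually high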;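 note: choline stimulus applied at its EC90 after an EC20 pre-addition; B-score computed on integrated fluorescence ratio after choline addition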
ANO1 block: TMEM16A chloride channel inhibitors, primary screen, cell-based, HTS; Anoctamin-1 (Mus musculus), Q8BHY3; HEK293 TMEM16A/YFP iodide influx fluorescence, ionomycin; normalized B-score (activity score, 25-100; higher = stronger inhibition) at 10 µM; 1.2% of 310,000 active; AID 588511, 2011;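 active = ratio plate-corrected score three or more library SD toward inhibition, starting fluorescence score within five deviations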;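 note: score derived from kinetic fluorescence span divided by baseline fluorescence per well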
CHT allo act: CHT positive allosteric modulators, primary screen, cell-based, membrane potential dye, choline EC20; High affinity choline transporter 1 (Homo sapiens), Q9GZV3; CHT-expressing cells; active compounds read high; LV-AA mutant CHT in HEK293 cells; B-score at 10 µM; 0.49% of 310,000 active;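 active = initial fluorescence not abnormally high and integrated response B-score, plate-corrected, over 3 SD above library mean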
Starred values were filed as active, the others as inactive; i = inactive; x = not tested or not shown. In the library only some 2.3% were active in any assay of this set; here they are far more common.

SMILES | ANO1 activ | CHT inh | ANO1 block | CHT allo act
CCCCn1c(=O)[nH]c(=O)c2c1nc(-c1ccc(C)c([N+](=O)[O-])c1)n2CC | i | i | i | i
CC(C)CCNC(=O)NC(=O)COC(=O)c1cc(S(=O)(=O)N2CCOCC2)ccc1N1CCCCC1 | -12* | i | i | i
Oc1c(Br)cc(Br)cc1CNc1cnc2ccccc2c1 | i | i | 25* | i
CCCCCN(C(=O)CCC(=O)OCc1cccc(F)c1)c1c(N)n(CCCC)c(=O)[nH]c1=O | i | i | i | i
O=C(O)c1ccc(C[n+]2c(-c3ccccc3)csc2Nc2ccccc2)cc1 | i | i | i | i
Cc1nn(C)c(C)c1-c1c(C#N)c(N)nc2c1CCCCCC2 | -6.13* | i | i | i
COc1ccc(C)c2sc(N(CCN(C)C)C(=O)/C=C/c3cccs3)nc12 | i | i | i | i
CCOC(=O)c1c(NC(=O)CSc2ncn[nH]2)sc(C(=O)N(C)C)c1C | i | i | i | i
C/C(=N\Nc1ccc(Cl)c(C(=O)O)c1)c1ccc(N2CCOCC2)cc1 | i | i | 25* | i
Cc1ccc(NC(=O)CN(C)CC(=O)Nc2cccc(F)c2)cc1S(=O)(=O)N1CCCCCC1 | i | i | 25* | i
C=CC[n+]1c(-c2ccccc2)csc1NC(C)(C)C | i | i | i | i
Cc1cccc(N(C)C(=O)c2cc(S(=O)(=O)N3CCCC3)cn2C)c1 | i | i | i | i
Clc1cccc(-c2nnc(SC/C=C/c3ccccc3)n2Cc2ccco2)c1 | i | i | i | 7.3*
COc1nnc(-c2ccc(N3CCCCC3)c(NC(=O)COc3ccccc3)c2)c2ccccc12 | i | x | x | x
Cc1ccc(S(=O)(=O)c2c(N)n(CCN3CCOCC3)c3nc4ccccc4nc23)cc1C | -20.1* | i | i | i
O=C(C[C@H]1C/C=C\CC[C@@H](Cc2ccc(F)cc2)C(=O)O[C@@H](c2ccccc2)CNC1=O)N[C@@H](CO)Cc1ccccc1 | i | x | x | x
Cc1ccc(OCC(=O)NNC(=O)C(C)Sc2ncnc3sc(C)c(C)c23)cc1 (configuration not stated) | i | i | 100* | i
CCCCn1c(N)c(N(C)C(=O)c2ccc(-n3cccn3)cc2)c(=O)[nH]c1=O | i | x | x | x
Cc1nn(-c2ccccc2)c2c1C(c1ccc([N+](=O)[O-])cc1)N1C(=N2)C(=O)Nc2ccccc21 (configuration not stated) | i | i | i | i
O=C(Nc1scc(-c2ccccc2)c1C(=O)O)c1ccco1 | i | i | i | i
O=C(NC(=S)Nc1ccc(-c2ccc(CO)o2)cc1)c1cccs1 | i | i | 100* | i
CN(C)C1=NC[C@H](Cc2ccccc2)N1CC1CCCCC1 | i | i | i | i
COc1ccc(/C=C/C(=O)NCCCN2CCCC2)cc1 | i | i | i | i
O=C(c1ccc(CSc2nc3ccncc3[nH]2)cc1)N1CCN(c2cccc(Cl)c2)CC1 | i | i | 100* | i
CC(=O)O[C@H]1C[C@@H]2CC[C@@H]3[C@H](CC[C@@]4(C)[C@H]3C[C@H]([N+]3(C)CCCCC3)[C@@H]4OC(C)=O)[C@@]2(C)C[C@@H]1N1CCCCC1 | x | i | i | 6.5*
SMILES | ANO1 activ | CHT inh | ANO1 block | CHT allo act
O=C(CCNC(=O)C1CCN(S(=O)(=O)c2ccccc2)CC1)NCc1ccncc1 | -27.8* | i | i | i
CCOC(=O)c1ccccc1NC(=O)c1cccs1 | i | i | i | i
COc1cc2c(cc1OC)CN(C(=O)c1cc(C3CC3)nn1-c1ccccc1)CC2 | i | x | x | x
NS(=O)(=O)c1ccc(Oc2ccc(S(N)(=O)=O)cc2)cc1 | -4.89* | i | i | i
C=CCNC(=O)COC(=O)c1ccc(Cl)c(S(N)(=O)=O)c1 | -29.5* | i | i | i
CC(C)CC(=O)Nc1ccc(C(=O)COC(=O)C2=COCCO2)cc1 | i | i | i | i
C=CC[n+]1c(/C=C/c2ccc(OC(C)=O)c(OC)c2)ccc2ccccc21 | i | i | i | 7.44*
COC(=O)C1c2ccccc2-c2ccccc21 | i | x | x | x
COCCn1c(-c2ccc(OC(F)(F)C(F)C(F)(F)F)cc2)nc2c1c(=O)[nH]c(=O)n2CC(C)C (configuration not stated) | i | i | 100* | i
CCOC(=O)C1(Cc2ccccc2C)CCCN(C(=O)c2ccccn2)C1 (configuration not stated) | i | i | i | i
Cc1ccnc(NC(=O)CNC(=O)Cc2cccc3ccccc23)c1 | i | i | i | i
Cc1nc2ccccc2c2oc(C(=O)NCC3COc4ccccc4O3)cc12 (configuration not stated) | i | i | 25* | i
C=CCn1c(SCC(=O)N2CCN(c3ccc(F)cc3)CC2)nnc1-c1ccco1 | i | i | 25* | i
CCOc1cc(/C=C(\C#N)C(=O)Nc2cccc(C(=O)O)c2)ccc1OCc1ccccc1Cl | i | i | 100* | i
CC(C)(C)c1cc(-c2ccccc2)n[nH]1 | i | i | i | i
Cc1cc(NC(=S)N(Cc2ccc(Br)cc2)Cc2ccc(C(=O)O)cc2)ccc1Cl | i | i | 25* | i
O=C(Cc1ccccc1F)Nc1nc(-c2ccc(F)cc2)cs1 | i | i | 25* | i
COc1ccccc1NC(=O)Cc1nnc(SCC(=O)NC2=NCCS2)n1C | i | i | i | i
COc1ccc(NC(=O)c2c(Nc3ccccc3)sc(C(=O)c3ccc(F)cc3)c2N)cc1 | i | i | 100* | i
Cc1ccc2c(c1)N(C(=O)CCC(=O)NCCCN1CC(C)CC(C)C1)CCO2 (configuration not stated) | i | i | i | i
O=C(Nc1ccc(OCC(F)(F)C(F)F)c(C(F)(F)F)c1)c1ccc(Cl)cc1 | i | i | 100* | i
